Reference: PubChem BioAssay AID1347165 (National Center for Advancing Translational Sciences (NCATS), 2019)
The campaign covered roughly 220,000 compounds. About 5,700 (2.6%) were called active. Roughly 18% stayed inconclusive and do not appear here. Shown is part of a subset that was picked to be rich in actives. Unmarked numbers belong to inactive results. Calls follow the shape of the dose curve; as a rule, active = well fitted inhibition curve with a large enough effect; inconclusive = small, poorly fitted or top-dose-only effect; inactive = no such curve, though single readings can be large or run the other way.

Molecular target: Lysine-specific demethylase 5B (Homo sapiens) (UniProt Q9UGL1)
Assay: Primary screen for KDM5B Histone Demethylases FDH-coupled qHTS; also: nearly all actives have a fitted effect of over 70% in size; as to activity change, negative = inhibition: 0% is about no effect
Details: FDH-coupled NADH fluorescence (FDH is formaldehyde dehydrogenase); series mostly up to 57.7 µM; activity change, negative = inhibition: at the top concentration
Outline: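 Measured: NADH fluorescence change, 30 min, RT. System: KDM5BΔAP 200 nM final, H3K4me3 peptide, α-KG, Fe(II), ascorbate, NAD⁺ plus FDH, pH 7.5 HEPES. Compounds: titrated, 10 min pre-incubation with enzyme.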
Potency is read from the fitted curve at half-maximal effect.

Lysine-specific demethylase 5B (Homo sapiens), sequence (Q9UGL1 whole entry, looked up): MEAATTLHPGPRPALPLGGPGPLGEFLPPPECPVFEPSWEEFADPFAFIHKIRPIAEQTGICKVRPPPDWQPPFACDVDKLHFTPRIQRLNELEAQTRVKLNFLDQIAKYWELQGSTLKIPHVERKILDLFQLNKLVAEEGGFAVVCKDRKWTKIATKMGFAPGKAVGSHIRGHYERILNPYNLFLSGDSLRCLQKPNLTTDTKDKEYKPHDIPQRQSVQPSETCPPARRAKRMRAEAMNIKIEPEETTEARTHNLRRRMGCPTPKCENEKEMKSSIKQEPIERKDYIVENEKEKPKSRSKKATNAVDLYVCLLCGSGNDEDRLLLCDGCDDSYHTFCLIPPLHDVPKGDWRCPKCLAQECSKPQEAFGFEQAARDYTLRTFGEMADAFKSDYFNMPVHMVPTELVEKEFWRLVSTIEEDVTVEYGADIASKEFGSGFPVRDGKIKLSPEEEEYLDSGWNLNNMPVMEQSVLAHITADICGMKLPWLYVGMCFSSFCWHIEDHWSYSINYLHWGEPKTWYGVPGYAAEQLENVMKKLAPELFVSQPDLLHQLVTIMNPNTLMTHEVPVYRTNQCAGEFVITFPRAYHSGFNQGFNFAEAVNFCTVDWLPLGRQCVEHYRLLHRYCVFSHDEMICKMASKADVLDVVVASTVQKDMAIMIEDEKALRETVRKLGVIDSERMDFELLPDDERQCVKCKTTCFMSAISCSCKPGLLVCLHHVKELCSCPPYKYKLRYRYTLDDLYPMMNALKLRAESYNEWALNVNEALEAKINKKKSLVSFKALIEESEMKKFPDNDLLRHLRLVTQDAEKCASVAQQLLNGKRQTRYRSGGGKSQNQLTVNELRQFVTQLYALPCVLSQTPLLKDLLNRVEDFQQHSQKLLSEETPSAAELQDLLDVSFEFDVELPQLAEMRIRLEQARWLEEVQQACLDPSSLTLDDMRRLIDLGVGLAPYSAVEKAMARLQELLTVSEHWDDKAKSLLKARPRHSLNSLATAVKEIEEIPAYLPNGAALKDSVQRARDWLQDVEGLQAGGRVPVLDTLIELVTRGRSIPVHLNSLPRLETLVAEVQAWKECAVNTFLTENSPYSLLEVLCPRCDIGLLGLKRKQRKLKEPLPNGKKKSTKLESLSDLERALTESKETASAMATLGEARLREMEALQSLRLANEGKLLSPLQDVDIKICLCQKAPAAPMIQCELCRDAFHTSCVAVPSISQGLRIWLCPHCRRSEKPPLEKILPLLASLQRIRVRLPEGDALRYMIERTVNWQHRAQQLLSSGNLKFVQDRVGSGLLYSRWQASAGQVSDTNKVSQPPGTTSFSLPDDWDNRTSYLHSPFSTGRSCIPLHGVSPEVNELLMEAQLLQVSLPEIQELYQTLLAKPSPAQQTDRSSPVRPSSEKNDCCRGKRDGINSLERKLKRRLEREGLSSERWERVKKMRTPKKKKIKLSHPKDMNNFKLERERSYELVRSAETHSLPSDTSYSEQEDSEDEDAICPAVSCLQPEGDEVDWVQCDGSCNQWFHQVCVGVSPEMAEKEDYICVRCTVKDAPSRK

| SMILES | activity change, negative = inhibition | Potency |
| --- | --- | --- |
| CCOc1c(OC)cccc1-c1nc2ccc(-c3ccc(OC)c(OC)c3OC)cc2o1 |  | 12.6 µM (active) |
| COc1ccc(CNC(=O)c2cc3n(n2)CC(c2ccc4c(c2)OCO4)OC3)c(OC)c1 (stereo unspecified) |  | 31.6 µM (active) |
| O=C(N[C@H]1CCOC[C@H]1C1CCOCC1)c1cccc2nccnc12 | -6.52% |  |
| Cc1ccc(S(=O)(=O)NC(=O)c2cccc(C)c2)cc1 | -7.21% |  |
| CCC1CCc2c(sc(NC(=O)C(CC)CC)c2C#N)C1 (stereo unspecified) | -14.6% |  |
| CC(C)C(NC(=O)Cc1ccc(N2CCCC2=O)cc1)c1nc2ccccc2[nH]1 (stereo unspecified) | 0.833% |  |
| COc1ccccc1-c1noc(COC(=O)c2ccc3c(c2)NC(=O)CS3)n1 | -20.1% |  |
| Cc1nc(N(C)C)ncc1C(=O)N[C@@H]1CCOC[C@H]1Oc1ccccn1 |  | 25.1 µM (active) |
| COc1cccc(-c2ccc(F)c(C(N)=O)c2)c1OC | -22.1% |  |
| CN(C)Cc1cccc(-c2cc(-c3ccncc3)c3cncn3c2)c1 |  | 28.2 µM (active) |
| COCc1nc2nccc(-c3ccccc3)n2n1 |  | 31.6 µM (active) |
| CC1CCN(c2nc3ccccc3nc2C(C#N)S(=O)(=O)c2cccc(Cl)c2)CC1 (stereo unspecified) | -18% |  |
| O=C(NCc1ccc(Cl)cc1)c1cccn2nccc12 |  | 35.5 µM (active) |
| CN(CCc1ccccn1)C(=O)c1ccc(OC2CCN(CCc3ccccc3)CC2)cc1 | -6.05% |  |
| CN(C)C[C@@H]1CN(S(C)(=O)=O)C[C@H]1NC(=O)c1cccc(F)c1 | -22.8% |  |
| NC(=O)c1cccc(-c2ncc3c(n2)OCCN(Cc2ccccc2)C3=O)c1 | -15.6% [at 86.2 µM] |  |
| CCC1(C)CC(CC(=O)OC(C)CN(C)C)(c2ccccc2)CCO1 (stereo unspecified) | 32.5% |  |
| Cc1ccc(S(=O)(=O)N2CC(C)N(S(C)(=O)=O)C2)cc1 (stereo unspecified) | 29.2% |  |
| CCOc1ccccc1C(=O)N[C@@H]1CN(c2ncccn2)C[C@H]1CO |  | 22.4 µM (active) |
| Cc1nc(Cc2nn3c(-c4cc(Cl)ccc4F)nnc3s2)cs1 | 10.3% |  |
| O=C(Cn1c(=O)c2c(ncn2C2CCCC2)n(Cc2ccccc2)c1=O)NC1CCS(=O)(=O)C1 (stereo unspecified) | 7.86% |  |
| Cc1ccc(NC(=O)CN(C)C(=O)c2nc(-c3ccccc3)oc2C)cc1 | 8.05% |  |
| COC(=O)[C@H](Cc1ccc(OC)cc1)NC(=O)[C@@H]1CN(C(=O)c2cccc(F)c2)CCN1C(=O)c1cccc(F)c1 | 26.6% |  |
| O=C(c1ccc2[nH]ccc2c1)N1CCC(N2CC(OCC3CC3)C23CCOCC3)CC1 (stereo unspecified) | -7.23% |  |
| COc1ccc(NC(=O)CN(C)c2nc(CN3CCOCC3)nc3sc(C)c(C)c23)cc1 | 5.89% |  |
| CCOc1ccc(-c2cc3c(=O)n(CCNC(=O)c4ccc(OC)cc4C)ccn3n2)cc1 |  | 28.2 µM (active) |

| SMILES | activity change, negative = inhibition | Potency |
| --- | --- | --- |
| Cc1c(C)[n+](=O)c2ccccc2n1[O-] | -2.24% |  |
| C=CCn1c(COc2cc(C)c(Cl)c(C)c2)n[nH]c1=S | -9.76% |  |
| O=C(CSc1nc2ccccc2nc1N1CCCC1)N1CCN(c2ccccc2)CC1 | 8.38% |  |
| Cc1ccc(CNC(=O)c2nn(C)c(=O)c3ccccc23)cc1 | -8.52% |  |
| COc1cccc(NC(=O)Cn2c(=O)cc(C)c3c(C)nn(-c4cccc(F)c4)c32)c1 | 10.7% |  |
| COc1ccc2nc(SCC(=O)Nc3ncccn3)[nH]c2c1 | 10.3% |  |
| Cc1cccc(C(C(=O)N2CCN(S(=O)(=O)N(C)C)CC2)N(C)C)c1 (stereo unspecified) | -7.54% |  |
| C=CCN(C)C(=O)[C@@H](C)C1CC[C@@]2(C)Cc3sc(Nc4c(Cl)cccc4Cl)nc3[C@@H](C)[C@@H]2[C@H]1O (stereo partly specified) | -26.3% |  |
| COCCN1Cc2nc(NCc3ccccc3)ccc2OCC1=O |  | 35.5 µM (active) |
| COc1ccc(-c2ccnc3nc(CC(C)C)nn23)c(F)c1 |  | 28.2 µM (active) |
| O=C(NCc1ccnc2[nH]ccc12)c1ccccn1 | 5.45% [at 86.2 µM] |  |
| Cc1ccc(CNC(=O)c2c(O)nc3c(C)cccn3c2=O)cc1 | -21.7% |  |
| Cc1ccc2c(Cn3cc(S(=O)(=O)N(C)C)ccc3=O)cc(=O)oc2c1 | -7.98% |  |
| Fc1ccc(NC(=S)NCC(c2ccccc2)c2ccccc2)cc1 | -19.1% |  |
| CCOC(=O)c1ccc(NC(=O)CCn2ccn3nc4c(c3c2=O)CCCC4)cc1 | 34.2% |  |
| Fc1ccc(Nc2nc(-c3ccccc3F)no2)cc1 | 21.3% |  |
| COCCNC(=O)c1cnc2n[nH]c(-c3ccccc3OC)c2n1 | -15.1% [at 86.2 µM] |  |
| O=C1Cc2cc(-c3csc(Nc4ccc(F)cc4)n3)ccc2N1 | -0.328% |  |
| CCOc1nccnc1NC1CCN(C(=O)c2cccnc2)CC1 |  | 28.2 µM (active) |
| COc1ccc(OC)c2[nH]c(C(=O)NCC(=O)Nc3nc(C)cs3)cc12 | 29.2% |  |
| COc1cc(F)ccc1C(C)=O | 15.6% |  |
| COc1ccc(-c2noc(CCC(=O)Nc3ccn(C)n3)n2)cc1 | -1.76% |  |
| CCN(CC)C(=O)[C@@H](C)C1CC[C@@]2(C)Cc3sc(N)nc3[C@@H](C)[C@@H]2[C@H]1O (stereo partly specified) | -5.26% [at 86.2 µM] |  |
| CCOc1ccccc1NC(=O)Cn1nnc(C(=O)NCc2cccs2)c1N | 6.8% |  |
| Cc1nnc([C@H]2CCN(Cc3ccc(F)cc3)C2)o1 | -3.36% [at 115 µM] |  |
| C=CCNC(=O)C1N(C(C)C)C(=O)C12CCCC2 (stereo unspecified) | -0.645% |  |

| SMILES | activity change, negative = inhibition | Potency |
| --- | --- | --- |
| Cc1ccc(C(=O)N2C[C@@H](COc3ccccc3)[C@H](C(N)=O)C2)cc1 | 12% |  |
| O=C(NCc1ccc(Cl)nc1)c1cnn2ncccc12 |  | 31.6 µM (active) |
| Brc1ccc(/C=N/N=C/c2ccc(Br)s2)s1 | -4.1% |  |
| Cc1ccc(NC(=O)CN(C)C(=O)c2cc3ccc(F)cc3nc2C)cc1 | -9.53% |  |
| Cc1ncc(CO)c2cc(-c3nc(-c4ccccc4F)no3)c(=O)oc12 | 9.15% |  |
| CCNCc1ccccc1C(F)(F)F | 3.63% |  |
| COCc1noc(-c2ccc(NCCN3CCNC3=O)nc2)n1 | 30.3% |  |
| COc1ccc(Cl)cc1NC(=O)N1CCC2(CC1)N=C(c1ccc(C)c(C)c1)C(=O)N2 | 6.31% |  |
| CC1CCN(C(=O)CCNc2c(-c3ccc(F)cc3)nc3cnccn23)CC1 |  | 31.6 µM (active) |
| CC(C)(CC(=O)O)CC(=O)N[C@H]1CO[C@H]2[C@@H]1OC[C@@H]2Nc1nccc(-c2ccc3c(c2)OCO3)n1 |  | 28.2 µM (active) |
| O=C(Nc1c(-c2ccc(F)cc2)nc2ccccn12)c1cccc(F)c1 | -19.1% |  |
| CC(C)(Oc1nn(CCOc2ccccc2)c2ccccc12)C(=O)NCCCn1ccnc1 | -4.34% |  |
| Cc1ccc(CN2CCC(Oc3cnc4c(ccn4CCN[S+](C)(=O)[O-])c3)CC2)c(F)c1 |  | 31.6 µM (active) |
| O=[S+]([O-])(Nc1ccccc1)c1ccc2c(c1)OCCN(Cc1cccs1)C2 | -9.43% [at 86.2 µM] |  |
| CCn1c2c(c(=O)n1Cc1ccccc1)CCN(C(=O)Cc1ccc3c(c1)OCO3)C2 | -3.03% [at 86.2 µM] |  |
| CCc1c(C(=O)Nc2ccc3nc(C)sc3c2)cnn1-c1ccc(OC)nn1 | -12.8% |  |
| COc1ccc(S(=O)(=O)N2CCC(C)CC2)c2cccnc12 | 12.9% |  |
| OCC#Cc1csc(CN2CCCC3(CCNCC3)CC2)c1 | 10.2% |  |
| COc1ccc(-c2cc3nc4c(c(=O)n3[nH]2)CCN(C(=O)c2ccccc2C)C4)cc1 |  | 20 µM (active) |
| Cc1ccc(Cc2nn3c(SCC(=O)Nc4ccccc4C(F)(F)F)nnc3[nH]c2=O)cc1 | 0.896% |  |
| COc1ccc(C(=O)N[C@@H]2C[C@H](COc3cccc(C)n3)[C@@H](O)[C@H]2O)cc1 | -15.3% [at 86.2 µM] |  |
| Cn1cc(C#N)cc1-c1nc(COc2ccccc2)nn1CC(F)(F)F | -14.2% |  |
| COc1ccccc1Cc1nnc(NC(=O)c2cccc(NC(=O)c3ccccc3)c2)s1 | -7.98% |  |
| Cc1nn(C)cc1CNC(=O)c1cc2nc(-c3ccc(Cl)s3)cc(C(F)(F)F)n2n1 | 33.1% |  |
| CC(=O)c1c(SCC(=O)Nc2ccc(F)cc2F)nc(=O)[nH]c1C | -2.3% |  |
| CC(C)c1nccn1CCCNc1nc(-c2ccncc2)nc2c1cnn2C |  | 22.4 µM (active) |

| SMILES | activity change, negative = inhibition | Potency |
| --- | --- | --- |
| O=C(CCOc1ccc(Cl)cc1)N1CCC(c2nnc3n2CCC3)CC1 | -10.3% |  |
| Cn1cnnc1-c1cccc(NC(=O)c2ccc3c(c2)OCO3)c1 | 7.22% |  |
| CC(=O)Nc1ccc(SC2CCCCCC2=O)cc1 (stereo unspecified) | -10.9% |  |
| CCC(Sc1nc2ncccc2[nH]1)C(=O)Nc1ccc(C)c(Cl)c1 (stereo unspecified) | 0.346% |  |
| N#CC1(NC(=O)COC(=O)CCN=C2NS(=O)(=O)c3ccccc32)CCCCC1 | 6.37% |  |
| COc1ccc(NC(=O)c2c(Cl)cccc2Cl)cc1 | 25.3% |  |
| CSc1ccc(CNC23CC4CC(C)(CC(C)(C4)C2)C3)cc1 | 16.9% |  |
| Cc1cccc(C(=O)N2CCCC(C(=O)N3CCN(c4ccccn4)CC3)CCNC(=O)CC2)c1 (stereo unspecified) |  | 15.8 µM (active) |
| CC(C)CCN(CC(=O)NC(N)=O)C1CC1 | 0.707% |  |
| COc1cccc(Cn2c(SCc3ccc(C(=O)N4CCCCC4)cc3)nc3ccncc32)c1 | -2.19% |  |
| CCOC(=O)C(NC(=O)/C=C/c1c(Cl)cccc1Cl)C(=O)OCC | 25.9% |  |
| Cc1nc(-c2cn(C3CCCN(C(=O)c4sccc4C)C3)nn2)no1 (stereo unspecified) | 5.05% |  |
| CC(C)(C)C(=O)NCCCC(=O)NCCc1cccs1 | 27.1% |  |
| CCC(C(=O)Nc1cccc(-c2nc3cccnc3s2)c1C)c1ccccc1 (stereo unspecified) | -12.9% |  |
| Cc1cc(C)n(CC(=O)N2CC[C@@H]3CN(S(C)(=O)=O)[C@@H]3C2)n1 | -16.1% |  |
| CCc1noc(-c2cn(C3CCN(C(=O)C4(c5ccccc5)CC4)C3)nn2)n1 (stereo unspecified) | 15% |  |
| O=C(c1ccc2cc[nH]c2n1)N1CCOCC1 |  | 126 µM (active) |
| O=C(NC1CC1)C1CCCN(c2nc3ncccc3o2)C1 (stereo unspecified) |  | 35.5 µM (active) |
| C=CCN1CCN(C(=O)C2CCCN(C(=O)c3ccccc3)CCC(=O)NCC2)CC1 (stereo unspecified) | 12.5% |  |
| O=C(c1cc2ccccc2oc1=O)N1CCC(Cc2ccccc2)CC1 | 7.13% |  |
| Cc1ccc2c(CN3CCN(CCc4ccccn4)CC3)cc(=O)oc2c1 | -23.1% |  |
| COC(=O)[C@H](C)NC(=O)C12CC3CC(CC(C3)C1)C2 | 16.7% |  |
| CC1CNC(C)(C)C(O)C1 (stereo unspecified) | 22.2% |  |
